Sampled rows, rich in hits. Any-hit rate of the full collection: about 5.1%.
NR3A LBD binder: modulates the human NR3A ligand-binding domain; NR3A LBD differential scanning fluorimetry, Tm shift; 0% = protein alone, 100% = glycine-bound protein; Tm shift relative to glycine control, % at 25 µM; 2.5% of 340,000 active;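 active = melting temperature shift of at least 10% of the positive control shift, at one fixed dose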
TMEM16A inh: blocks the mouse calcium-activated chloride channel TMEM16A. Q8BHY3. HEK293 TMEM16A/YFP iodide influx fluorescence, ionomycin. normalized B-score (activity score, 25-100; higher = stronger inhibition) at 10 µM. 1.2% of 310,000 active. AID 588511;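 active = ratio plate-corrected score three or more library SD toward inhibition, starting fluorescence score within five deviations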;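 also: score derived from kinetic fluorescence span divided by baseline fluorescence per well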
MPTP inh: permeability transition pore inhibition; isolated mouse mitochondria, Ca2+ swelling absorbance, 30 min; inhibition, % at 10 µM; 1.4% of 360,000 active;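 active = inhibition of 50% or more, scaled per plate between neutral and stimulator controls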;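 also: 0% = DMSO wells given calcium and 100% = 1 mM EGTA wells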
CRFBP-R2 block: CRF-BP/CRF-R2 complex antagonism; AID 588475; HEK293 CRF-R2/CRF-BP, CRF-induced calcium fluorescence; 0.59% of 350,000 active; inhibition, % at 11.8 µM;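 active = inhibition of the ligand-induced calcium signal above about 50% at the single tested concentration, limit read from the data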
TMEM16A act: mouse TMEM16A channel activation, primary screen; HEK293 TMEM16A/YFP-H148Q/I152L, iodide quench fluorescence; stronger effect = lower value; 0.3% of 340,000 active; B-score at 10 µM; Q8BHY3;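 active = fluorescence-ratio B-score plate-corrected deviation score at least 3 library SD below zero, with starting fluorescence score within 5 deviations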;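 also: channel opened by trigger with iodide after compound preincubation; score built on the fluorescence ratio of max minus min over baseline; more negative score means more quench and so TMEM16A activation or potentiation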
CRFBP-R2 agonist: agonists of human CRF-binding protein/CRF-R2 receptor complex; HEK293 CRF-R2/CRF-BP, calcium dye fluorescence (FLIPR); percent of saturating CRF peptide response; activation, % at 13.2 µM; 0.46% of 350,000 active; AID 588473;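 active = activation of at least 50%, plus an integration ratio under a set limit after plate pattern correction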;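 also: plate controls were neutral control wells without compound for no effect and CRF at EC100 for full effect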
MPTP counter: Rhodamine 123 counter-screen of mitochondrial pore hits; shares compounds with MPTP inh; isolated mitochondria, membrane potential, Rhodamine 123 fluorescence; inhibition, % at 10 µM; 78% of 5,000 active; AID 624504; in the data active = inhibition above about 22%;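 also: 0% = DMSO vehicle and 100% = positive control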
MPTP swell DR: dose response confirmation of mitochondrial permeability transition pore inhibitors. shares compounds with MPTP inh. isolated mitochondria swelling, absorbance. IC50, µM. 58% of 780 active. AID 651561; in the data active = IC50 below about 20 µM
MPTP cs DR: MPTP inhibitor counter-screen activity, dose response; shares compounds with MPTP inh; isolated mitochondria counterscreen, fluorescence read-out; IC50, µM; 49% of 780 active; AID 651564; in the data active = IC50 below about 80 µM
Active calls of the source: *.

For Oc1ccc(CCNc2ncnc3ccc(Cl)cc23)cc1 the results were NR3A LBD binder -30, TMEM16A inh 100*, MPTP inh 95*, CRFBP-R2 block 6, TMEM16A act inactive, CRFBP-R2 agonist -1 and MPTP counter 97*.
For CCN(CC)c1ccc(C=C2C(=O)OC(C)(C(C)(C)C)OC2=O)cc1 (stereo unspecified) the results were NR3A LBD binder 2, TMEM16A inh inactive, MPTP inh 3, CRFBP-R2 block -9, TMEM16A act inactive and CRFBP-R2 agonist 48.
For CCCCn1c(NC(=O)c2ccc(Br)o2)c(S(=O)(=O)c2ccccc2)c2nc3ccccc3nc21 the results were NR3A LBD binder 4, TMEM16A inh 100*, MPTP inh 78*, CRFBP-R2 block 78*, TMEM16A act inactive, CRFBP-R2 agonist 17 and MPTP counter 78*.
O=C(N/N=C/c1cc(Br)ccc1O)Nc1ccccc1 was read as NR3A LBD binder 28*, TMEM16A inh inactive, MPTP inh 99*, CRFBP-R2 block 12, TMEM16A act inactive, CRFBP-R2 agonist 8 and MPTP counter 65*.
C/C(=N\Nc1ccc([N+](=O)[O-])cc1)c1ccc(C#N)cc1 was read as NR3A LBD binder 9, TMEM16A inh inactive, MPTP inh 28, CRFBP-R2 block 12, TMEM16A act inactive and CRFBP-R2 agonist 3.
`Cc1cc2nc(-c3ccc(SCc4ccc(C#N)cc4)nc3)[nH]c2cc1C` gave NR3A LBD binder -1, TMEM16A inh inactive, MPTP inh 67*, CRFBP-R2 block 17, TMEM16A act inactive, CRFBP-R2 agonist 1 and MPTP counter 66*.
Screening O=C(O)CC/C(=N/Nc1ccc([N+](=O)[O-])cc1)C(=O)O returned NR3A LBD binder 0, TMEM16A inh inactive, MPTP inh 1, CRFBP-R2 block 5, TMEM16A act inactive and CRFBP-R2 agonist -1.
CC/C(=C(\c1ccc(O)cc1)c1ccc(OCCN(C)C)cc1)c1ccccc1 was read as NR3A LBD binder -1, TMEM16A inh inactive, MPTP inh 103*, CRFBP-R2 block -22, TMEM16A act inactive, CRFBP-R2 agonist 3 and MPTP counter -11.
`COc1ccc(S(=O)(=O)NNC(=O)C2Cc3c(ccc4ccccc34)O2)cc1` (stereo unspecified) gave NR3A LBD binder -1, TMEM16A inh inactive, MPTP inh 80*, CRFBP-R2 block -9, TMEM16A act inactive, CRFBP-R2 agonist 1 and MPTP counter 54*.
`CC(=O)NC(=S)Nc1cccc([N+](=O)[O-])c1` gave NR3A LBD binder -1, TMEM16A inh inactive, MPTP inh -1, CRFBP-R2 block 5, TMEM16A act inactive and CRFBP-R2 agonist 1.
`COc1cccc(/C=c2\s/c(=C/C(=O)c3ccc(C)cc3)[nH]c2=O)c1OC` gave NR3A LBD binder 8, TMEM16A inh inactive, MPTP inh 3, CRFBP-R2 block -2, TMEM16A act inactive and CRFBP-R2 agonist 5.
Cc1ccc(-n2[nH]c(C)c(/C=N/Nc3ccc([N+](=O)[O-])cc3[N+](=O)[O-])c2=O)cc1 was read as NR3A LBD binder 22*, TMEM16A inh 100*, MPTP inh 112*, CRFBP-R2 block 112*, TMEM16A act inactive, CRFBP-R2 agonist 28 and MPTP counter 69*.
Screening c1ccc(CC[C@@H]2CC[C@@H](CCc3ccccc3)N2)cc1 returned NR3A LBD binder -3, MPTP inh 69*, CRFBP-R2 block -16, TMEM16A act inactive, CRFBP-R2 agonist -1, MPTP counter -5, MPTP swell DR 10* and MPTP cs DR >80.
For O=C(Nc1csc([N+](=O)[O-])c1)Nc1c(Cl)cccc1Cl the results were NR3A LBD binder -1, TMEM16A inh inactive, MPTP inh 67*, CRFBP-R2 block -6, TMEM16A act inactive, CRFBP-R2 agonist -4 and MPTP counter 88*.
Screening CC(c1ccco1)N(C(=O)c1cc(Cl)cc(Cl)c1)c1ccccn1 (stereo unspecified) returned NR3A LBD binder 1, TMEM16A inh inactive, MPTP inh -3, CRFBP-R2 block -1, TMEM16A act inactive and CRFBP-R2 agonist 2.
For Cc1ccc(NC(=O)CCN2C(=O)NC3(CCCC3)C2=O)c(C)c1 the results were NR3A LBD binder 0, MPTP inh -2, CRFBP-R2 block -5, TMEM16A act inactive and CRFBP-R2 agonist 10.
C=CCn1c(C)cc(C2=NNC(=NC(C)(C)C)SC2)c1C was read as NR3A LBD binder -3, TMEM16A inh inactive, MPTP inh 101*, CRFBP-R2 block -7, TMEM16A act inactive, CRFBP-R2 agonist -3 and MPTP counter 76*.
Cc1ccc(OCC(=O)NNC(=O)c2ccc(F)c(S(=O)(=O)N3CCOCC3)c2)cc1C was read as MPTP inh -1, CRFBP-R2 block -19 and CRFBP-R2 agonist 2.
For CC1CCCCC1NC(=O)CSc1nnc(C(F)(F)F)n1C (stereo unspecified) the results were MPTP inh -1, CRFBP-R2 block -7 and CRFBP-R2 agonist 1.
Cc1cc(C)c(OCC(=O)OC(C)C(=O)N2CCc3ccccc32)c(C)c1 (stereo unspecified) was read as NR3A LBD binder 4, TMEM16A inh inactive, MPTP inh 0, CRFBP-R2 block 0, TMEM16A act inactive and CRFBP-R2 agonist 0.
For Oc1ccc(Cl)cc1CNc1ccc(Br)cn1 the results were NR3A LBD binder -2, TMEM16A inh inactive, MPTP inh 58*, CRFBP-R2 block -2, TMEM16A act inactive, CRFBP-R2 agonist 2 and MPTP counter 62*.
COc1ccc(/C=N/NC(=O)c2cc(Br)ccc2O)cc1Cn1cc(Cl)cn1 was read as NR3A LBD binder 21*, TMEM16A inh 100*, MPTP inh 68*, CRFBP-R2 block 22, TMEM16A act inactive, CRFBP-R2 agonist -1 and MPTP counter 53*.
For CC(=O)c1ccc(NC(=O)Nc2ccc(Br)cc2C)cc1 the results were NR3A LBD binder 2, TMEM16A inh inactive, MPTP inh 90*, CRFBP-R2 block 18, TMEM16A act inactive, CRFBP-R2 agonist 6 and MPTP counter 97*.
